From PubChem BioAssay AID1159580 (chemical genetic matrix, 2015)
The whole screen tested about 5,500 compounds, of which about 2,000 (36%) were called active. Not shown: some 18% with an inconclusive outcome. Cut-off read from the data, not from the text of the source: active = normalized growth mostly below about 0.91 (no sharp cut-off); inconclusive = no clear call, values can overlap the other calls; inactive = mostly above about 0.92. The list shows a part of the results.

Assay: chemical genetic growth profiling, strain panel (AID 1159580);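 note: tested at 20 µM; growth read once vehicle control cultures reached saturation at 30 °C; 1 = growth at the plate median or of vehicle wells; lower values mean less growth of the strain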
Details: growth OD

Measured: normalized growth

C[C@@H]1CC[C@@]2(OC1)O[C@H]1CC3C4CC[C@H]5C[C@@H](O)CC[C@]5(C)C4CC[C@]3(C)[C@H]1[C@@H]2C (stereo not given in full)
inactive: S. cerevisiae deletion strains, locus YJR066W, strain TOR1, active compounds read low 0.945 | S. cerevisiae deletion strains, locus YJR075W, strain HOC1, active compounds read low 0.981 | S. cerevisiae deletion strains, locus YKL009W, strain mrt4, active compounds read low 0.991 | S. cerevisiae deletion strains, locus YKL068W, active compounds read low 0.981 | S. cerevisiae deletion strains, locus YKL085W, strain MDH1 (second series), active compounds read low 0.977 | S. cerevisiae deletion strains, locus YKL085W, strain MDH1, active compounds read low 0.977 | S. cerevisiae deletion strains, locus YKL160W, strain elf1, active compounds read low 0.996 | S. cerevisiae deletion strains, locus YKR001C, strain vps1, active compounds read low 0.987 | S. cerevisiae deletion strains, locus YKR026C, strain gcn3, active compounds read low 0.984 | S. cerevisiae deletion strains, locus YKR091W, strain srl3, active compounds read low 0.986 | S. cerevisiae deletion strains, locus YLL001W, strain dnm1, active compounds read low 1 | S. cerevisiae deletion strains, locus YLL026W, active compounds read low 0.988 | S. cerevisiae deletion strains, locus YLL041C, strain sdh2, active compounds read low 1 | S. cerevisiae deletion strains, locus YLR027C, strain aat2, active compounds read low 0.988 | S. cerevisiae deletion strains, locus YLR039C, strain RIC1, active compounds read low 1.01 | S. cerevisiae deletion strains, locus YLR058C, strain SHM2, active compounds read low 0.991 | S. cerevisiae deletion strains, locus YLR102C, strain apc9, active compounds read low 0.977 | S. cerevisiae deletion strains, locus YLR113W, strain HOG1, active compounds read low 0.999 | S. cerevisiae deletion strains, locus YLR221C, strain rsa3, active compounds read low 1.02 | S. cerevisiae deletion strains, locus YLR258W, strain gsy2, active compounds read low 1 | S. cerevisiae deletion strains, locus YLR262C, strain YPT6 (second series), active compounds read low 1.02 | S. cerevisiae deletion strains, locus YLR268W, strain sec22, active compounds read low 1 | S. cerevisiae deletion strains, locus YLR320W, strain mms22, active compounds read low 0.99 | S. cerevisiae deletion strains, locus YLR342W, strain FKS1, active compounds read low 0.976 | S. cerevisiae deletion strains, locus YLR357W, strain rsc2, active compounds read low 0.973 | S. cerevisiae deletion strains, locus YLR370C, strain arc18, active compounds read low 0.997 | S. cerevisiae deletion strains, locus YLR371W, strain rom2, active compounds read low 0.979 | S. cerevisiae deletion strains, locus YLR384C, strain iki3, active compounds read low 0.993 | S. cerevisiae deletion strains, locus YLR418C, strain cdc73, active compounds read low 0.973 | S. cerevisiae deletion strains, locus YML016C, strain PPZ1, active compounds read low 1 | S. cerevisiae deletion strains, locus YML032C, strain rad52, active compounds read low 0.997 | S. cerevisiae deletion strains, locus YML120C, strain ndi1, active compounds read low 1.01 | S. cerevisiae deletion strains, locus YML124C, strain tub3, active compounds read low 0.983 | S. cerevisiae deletion strains, locus YMR058W, strain fet3, active compounds read low 0.996 | S. cerevisiae deletion strains, locus YMR078C, strain ctf18, active compounds read low 0.969 | S. cerevisiae deletion strains, locus YMR125W, strain sto1, active compounds read low 0.984 | S. cerevisiae deletion strains, locus YMR129W, active compounds read low 0.987 | S. cerevisiae deletion strains, locus YMR205C, strain PFK2, active compounds read low 1 | S. cerevisiae deletion strains, locus YMR223W, strain ubp8, active compounds read low 0.979 | S. cerevisiae deletion strains, locus YMR231W, strain pep5, active compounds read low 0.998 | S. cerevisiae deletion strains, locus YMR263W, strain SAP30, active compounds read low 0.976 | S. cerevisiae deletion strains, locus YMR307W, strain GAS1, active compounds read low 1.23 | S. cerevisiae deletion strains, locus YNL067W, strain RPL9B, active compounds read low 0.974 | S. cerevisiae deletion strains, locus YNL071W, strain lat1, active compounds read low 0.996 | S. cerevisiae deletion strains, locus YNL183C, strain NPR1, active compounds read low 0.975 | S. cerevisiae deletion strains, locus YNL209W, strain ssb2, active compounds read low 0.983 | S. cerevisiae deletion strains, locus YNL233W, strain BNI4, active compounds read low 0.99 | S. cerevisiae deletion strains, locus YNL248C, strain rpa49, active compounds read low 1 | S. cerevisiae deletion strains, locus YNL250W, strain rad50, active compounds read low 0.955 | S. cerevisiae deletion strains, locus YNL271C, strain bni1, active compounds read low 0.983 | S. cerevisiae deletion strains, locus YNL298W, strain CLA4, active compounds read low 0.972 | S. cerevisiae deletion strains, locus YNL307C, strain MCK1, active compounds read low 0.989 | S. cerevisiae deletion strains, locus YNL322C, strain KRE1 (second series), active compounds read low 0.987 | S. cerevisiae deletion strains, locus YNL322C, strain KRE1, active compounds read low 0.987 | S. cerevisiae deletion strains, locus YNR049C, strain mso1, active compounds read low 0.983 | S. cerevisiae deletion strains, locus YNR052C, strain pop2, active compounds read low 0.962 | S. cerevisiae deletion strains, locus YOL006C, strain TOP1, active compounds read low 1.14 | S. cerevisiae deletion strains, locus YOL012C, strain htz1 0.991 | S. cerevisiae deletion strains, locus YOL147C, strain pex11, active compounds read low 0.978 | S. cerevisiae deletion strains, locus YOR001W, strain rrp6, active compounds read low 0.999 | S. cerevisiae deletion strains, locus YOR061W, strain CKA2, active compounds read low 0.996 | S. cerevisiae deletion strains, locus YOR069W, strain VPS5, active compounds read low 0.983 | S. cerevisiae deletion strains, locus YOR070C, strain gyp1, active compounds read low 0.965 | S. cerevisiae deletion strains, locus YOR080W, strain dia2, active compounds read low 0.996 | S. cerevisiae deletion strains, locus YOR083W, strain WHI5, active compounds read low 0.992 | S. cerevisiae deletion strains, locus YOR106W, strain vam3, active compounds read low 0.983 | S. cerevisiae deletion strains, locus YOR136W, strain idh2, active compounds read low 0.992 | S. cerevisiae deletion strains, locus YOR144C, strain elg1, active compounds read low 0.988 | S. cerevisiae deletion strains, locus YOR184W, strain ser1, active compounds read low 1.03 | S. cerevisiae deletion strains, locus YOR231W, strain MKK1, active compounds read low 0.998 | S. cerevisiae deletion strains, locus YOR265W, strain rbl2, active compounds read low 0.995 | S. cerevisiae deletion strains, locus YOR270C, strain vph1, active compounds read low 1.03 | S. cerevisiae deletion strains, locus YOR290C, strain snf2, active compounds read low 1.01 | S. cerevisiae deletion strains, locus YOR316C, strain cot1, active compounds read low 0.962 | S. cerevisiae deletion strains, locus YPL051W, strain arl3, active compounds read low 0.997 | S. cerevisiae deletion strains, locus YPL078C, strain atp4, active compounds read low 1 | S. cerevisiae deletion strains, locus YPL106C, strain sse1, active compounds read low 0.972 | S. cerevisiae deletion strains, locus YPL240C, strain hsp82, active compounds read low 0.977 | S. cerevisiae deletion strains, locus YPL256C, strain CLN2, active compounds read low 0.999 | S. cerevisiae deletion strains, locus YPR119W, strain clb2, active compounds read low 0.979 | S. cerevisiae deletion strains, locus YPR141C, strain kar3, active compounds read low 0.951 | S. cerevisiae deletion strains, locus YPR163C, strain tif3, active compounds read low 0.959 | S. cerevisiae deletion strains, locus YPR167C, strain met16, active compounds read low 0.985 | S. cerevisiae deletion strains, strain wtn01, active compounds read low 1.01 | S. cerevisiae strains, strain wild type, active compounds read low 1.01
